Screening data from PubChem.
Compounds with a hit are over-represented: about 2.2% of the library has one in this group of screens.
IEC-6 cytotox: kills IEC-6 intestinal cells in KLF5 counter-screen; IEC-6 cytotoxicity, luminescence viability; 290,000 tested, 0.78% active; inhibition, % at 5 µM; AID 1825; in the data active = inhibition above about 22%;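 also: 0% = plate median of test compound wells and 100% = cytotoxic reference compound wells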
BaF3 tox: parental Ba/F3 viability inhibition as JAK2V617F counter-screen. CellTiter-Glo ATP luminescence. inhibition, % at 5.6 µM. 220,000 tested, 1.1% active;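 active = inhibition above a per-campaign cutoff, the mean inhibition of all tested compounds plus 3 SD, cut at about 27% in these data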;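 also: 0% = DMSO wells and 100% = JAK Inhibitor I control wells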
aSyn UTR inh: 5' untranslated region of α-synuclein, MLPCN primary screen | alpha-synuclein 5'UTR reporter, inhibitor activity | inhibition, % (tested at 7.5 µM) | 300,000 tested, 0.82% active | AID 1813; in the data active = inhibition above about 60%;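 also: H4 neuroglioblastoma cells stably carrying SNCA 5'UTR luciferase fusion; 0% = DMSO wells and 100% = positive control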
Ba/F3 V617F tox: loss of viability in JAK2V617F-driven Ba/F3 cells; Ba/F3 EpoR-JAK2V617F viability, ATP luminescence; inhibition, % at 5.6 µM; 220,000 tested, 1.1% active;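 active = inhibition above the campaign mean plus 3 SD over all tested compounds, cut at about 24% in these data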;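 also: cytokine-independent growth of Ba/F3 cells driven by EpoR plus mutant JAK2; 0% = DMSO-treated cells and 100% = JAK inhibitor I control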
APP transl inh: APP translation inhibition; SH-SY5Y APP 5'UTR-luciferase reporter, luminescence; inhibition, % at 2 µM; 190,000 tested, 0.82% active;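 active = inhibition above a set limit, derived from the sample mean plus 3 SD, cut at about 45% in these data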
KLF5 inh: suppresses KLF5 promoter-driven expression; DLD-1 KLF5 promoter-luciferase reporter, luminescence; inhibition, % at 5 µM; 290,000 tested, 0.23% active; AID 1700;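 active = inhibition above a per-plate limit of that plate's mean compound inhibition plus 3 SD, cut at about 60% in these data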;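 also: 0% = DMSO wells and 100% = LY294002 at 200 µM; higher means less KLF5 promoter-driven luciferase light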
* = called active by the depositor; . = no result given.

SMILES	IEC-6 cytotox	BaF3 tox	aSyn UTR inh	Ba/F3 V617F tox	APP transl inh	KLF5 inh
Cn1c(=O)cc(OCCCC(=O)NC2CCCC2)c2ccccc21	21	45*	-8	51*	-2	-45
CCn1c(SC)nnc1-c1sc2cc(Cl)ccc2c1Cl	0	40*	-38	2	-5	-33
CCCCCCCCCCOC(=O)C[N+](C)(C)C/C=C(/C)Cl	2	59*	4	67*	-7	-30
CC1(C#CC[N+]2(C)CCCCC2)CCC2C(O1)c1ccccc1OC2(C)C (stereo unspecified)	-2	3	-6	-4	-10	-10
COc1ccc(CNC(=O)CCSCc2ccccc2C)cc1	-2	3	18	0	-36	-20
CN(C)N=Nc1nc2c(c(=O)n(C)c(=O)n2C)n1CC1CO1 (stereo unspecified)	12	-2	33	1	.	-7
Nc1nc(Nc2cccc3ccccc23)nc(C2CCCC2=O)n1 (stereo unspecified)	-2	3	-10	2	-6	0
Cc1ccc(Nc2ncc(C(=O)NCCCN3CCN(C)CC3)c3ccccc23)cc1Cl	13	64*	4	65*	10	3
CCN1/C(=C/C=C/c2oc3ccc4ccccc4c3[n+]2CC)Oc2ccc3ccccc3c21	1	68*	92*	101*	54*	-16
Cc1ccc(N2C(N)=NC(N)=NC2(C)C)c(C)c1	-2	100*	6	87*	-3	-1
Cc1ccc(S(=O)(=O)NCc2ccc(C(=O)NC3CCCCC3)cc2)cc1	-5	.	8	.	.	-17
Cc1ccc(CSc2ncnc3ccccc23)cc1	-1	3	-30	4	-21	-2
C=CCc1cccc(/C=N/NC(=O)CNc2cccc3ccccc23)c1O	10	5	-6	7	2	3
O=C(CN(C(=O)CCC(=O)Nc1ccccn1)c1ccc2c(c1)OCO2)NCc1ccc(F)cc1	-4	.	3	.	.	-13
CCCCSc1nnc(-c2ccc(C)cc2)n1C	5	35*	-109	31*	-38	-41
CC1CCCN(S(=O)(=O)c2ccc(NC(=O)CNC3CCCC3)cc2)C1 (stereo unspecified)	3	.	1	.	.	-7
COC(=O)c1[nH]c2c(c1C)C(=O)CC(c1cc(OC)ccc1OC)C2 (stereo unspecified)	6	5	-29	3	0	5
Nc1cc(F)ccc1N1CCCCCC1	-5	57*	-5	39*	2	-25
Nc1ccc(C#Cc2ccccc2)cc1	3	5	18	-3	-7	-86
COc1ccc(-c2nc3ccccc3c(=O)n2CCOc2cc(C)ccc2C)cc1	2	8	0	-1	-24	-21
COc1ccc(C2=Nc3cccc4cccc(c34)N2)cc1	4	-3	2	-4	-2	-19
O=C(/C=C/c1cccc([N+](=O)[O-])c1)c1ccc([N+](=O)[O-])o1	.	.	71*	.	.	.
Cc1nc(Nc2cnc(/C=C/c3cc(C(=O)Nc4cccc(C(F)(F)F)c4)ccc3C)cn2)cc(N2CCNCC2)n1	0	.	81*	.	.	-5
CCCCn1c2c(c(=N)c3ccccc31)CCC2	3	61*	17	71*	.	-10
CCc1n(CC(O)COCc2ccccc2)c2ccccc2[n+]1C (stereo unspecified)	-3	49*	-27	38*	-7	19
SMILES	IEC-6 cytotox	BaF3 tox	aSyn UTR inh	Ba/F3 V617F tox	APP transl inh	KLF5 inh
Cc1ccc2cc(CN(CC3CCCO3)C(=S)Nc3ccccc3)c(=O)[nH]c2c1C (stereo unspecified)	8	8	72*	1	53*	-16
Nc1c(Cl)ncnc1N/N=C/c1cccnc1	1	19	-40	4	.	-19
CCn1c(C)nc2cc(NC(=O)Nc3cccc(C(C)=O)c3)ccc21	0	.	-99	.	.	-59
COc1ccc(C(=O)/C=C/C(=O)N(CC(=O)NC2CCCCC2)Cc2cccs2)c(O)c1	2	4	71*	5	77*	15
COc1ccccc1-c1nc(S(=O)(=O)c2ccccc2)c(N2CCOCC2)o1	-2	.	-2	.	.	-27
O=[N+]([O-])c1ccc(COc2ccc(Br)cc2CN2CCOCC2)cc1	1	90*	29	2	-10	-9
COCCNC(=O)CSCc1cc(C)cc(C)c1	2	5	-8	3	-8	-16
Cc1nc2scc(-c3ccc(C(C)C)cc3)c2c(=O)n1N	11	9	19	3	-12	-3
CN(C)c1ccc(/C=N/Nc2nc3ccccc3o2)cc1	0	.	67*	.	.	43
COc1ccc(CN2CCN(c3ncnc4scc(-c5ccc(F)cc5)c34)CC2)cc1	7	.	-5	.	.	-26
CNC[C@H](CC1CCCCC1)NC[C@H](Cc1ccccc1)NCCC12CC3CC(CC(C3)C1)C2	-6	.	125*	.	.	-8
O=C(O)c1cc(N=Nc2c(O)ccc3ccccc23)cc(C(=O)O)c1	10	0	.	-2	-10	-9
Cc1c(Cc2ccccc2)c(=O)oc2cc(O)ccc12	0	2	-2	-2	.	-15
CCc1ccc(-c2cc(C)no2)cc1S(=O)(=O)N1CCN(C(=O)c2ccco2)CC1	-5	.	-1	.	.	11
Cc1ccc([N+](=O)[O-])cc1NC(=O)CSc1n[nH]c(-c2cccnc2)n1	-3	.	11	.	.	-16
Cn1c(-c2cccs2)[n+](C)c2ccccc21	7	32*	14	49*	-7	12
Cc1cc(C(C)(C)C)cc(C)c1Cn1c2[n+](c3ccc(C(F)(F)F)cc31)CCCCC2	5	53*	-5	49*	6	8
C=CCn1cc(/C=N/Nc2nc3ccccc3[nH]2)c2ccccc21	23*	3	-195	1	-40	-31
Cc1[nH]n(-c2ccccc2)c(=O)c1/C=N/Nc1nncc(-c2ccccc2)n1	0	36*	91*	53*	82*	35
Cc1ccc(C(C)C)c(OCC(=O)NN=C2CCCCCCC2)c1	0	3	16	-1	86*	-39
O=C1C=C(N2CCOCC2)c2ccccc2C1=O	-7	.	114*	.	.	-17
Cc1csc(=O)n1CC(=O)OCC(=O)NCc1ccc(Cl)cc1Cl	.	.	-3	.	.	.
O=C(COC(=O)CCN1C(=O)/C(=C\C=C\c2ccccc2)SC1=S)Nc1ccc(Br)cc1	-6	4	65*	-2	22	-2
CCN(CC)S(=O)(=O)c1cc(NC(=O)C(=O)c2c(-c3ccccc3)cc3ccccn23)ccc1C	-2	2	23	-3	93*	-26
CC(C)Oc1ccc(CNC(=S)Nc2ccccc2)cc1Cl	-4	.	8	.	.	-11
CCN(c1ccccc1)S(=O)(=O)c1ccc(C(=O)NCCCn2ccnc2)cc1	5	1	-33	-3	12	-12
Cc1cc(C(=O)NN=C2C3CC4CC(C3)CC2C4)c2ccccc2n1	7	2	18	-3	76*	7
